Measurements as given in PubChem BioAssay (NCI).
Compounds without any hit were thinned out: in the full panel of roughly 83,000, 20% have a hit.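 Plates (96-well) were seeded with cells, treated with compound at one concentration, and incubated for 48 hours before percent growth was determined.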 Active and inactive are the calls of the source. How the source made its calls: active means growth percent below 10; inactive means the rest.

Assays:
Test in all cases: NCI-60 one-dose screen, 48 h (100 = growth as untreated, 0 = no growth, -100 = all killed)
Conditions in all cases: 10 µM unless noted
SK-MEL-2 melanoma = system: SK-MEL-2 melanoma
EKVX NSCLC = system: EKVX NSCLC
TK-10 renal = system: TK-10 renal
ACHN renal = system: ACHN renal
CAKI-1 renal = system: CAKI-1 renal
A498 renal = system: A498 renal
CCRF-CEM leukemia = system: CCRF-CEM leukemia
MOLT-4 leukemia = system: MOLT-4 leukemia
UO-31 renal = system: UO-31 renal

Measured: growth

C#Cc1cccc(NC(=O)C2CCCCN2C(=O)CCl)c1 (stereo unspecified)
inactive: EKVX NSCLC 19.6% [8.25 µM] | A498 renal 58.5% [8.25 µM]
active: SK-MEL-2 melanoma -51.7% [8.25 µM] | TK-10 renal 9.36% [8.25 µM] | ACHN renal -97.3% [8.25 µM] | CAKI-1 renal -95.5% [8.25 µM] | CCRF-CEM leukemia -11.9% [8.25 µM] | MOLT-4 leukemia -13.7% [8.25 µM]

Cn1cc(-c2csc(-c3cn(CCCN4CCOCC4)c4ccc(F)cc34)n2)c2cccnc21
inactive: SK-MEL-2 melanoma 86.3% | EKVX NSCLC 63% | UO-31 renal 50.2% | TK-10 renal 75.1% | ACHN renal 63.8% | CAKI-1 renal 79% | A498 renal 36.1% | CCRF-CEM leukemia 36.4% | MOLT-4 leukemia 32.1%

COC(=O)c1ccc2cc(OC)c(OC)cc2c1
inactive: SK-MEL-2 melanoma 134% | EKVX NSCLC 84.8% | UO-31 renal 100% | TK-10 renal 103% | ACHN renal 106% | CAKI-1 renal 91.6% | A498 renal 75.4% | CCRF-CEM leukemia 91% | MOLT-4 leukemia 85.8%

COCCOC(C)C(/C=N/NC(N)=S)=N/NC(N)=S (stereo unspecified)
inactive: SK-MEL-2 melanoma 82.5% | EKVX NSCLC 55.7% | UO-31 renal 79.1% | TK-10 renal 92.5% | ACHN renal 66.7% | CAKI-1 renal 82.6% | A498 renal 107% | CCRF-CEM leukemia 42.6% | MOLT-4 leukemia 16.7%

Cc1c2ccccc2nc2cc3c(cc12)[C@H]1CC[C@]2(C)C(=O)CC[C@H]2[C@@H]1CC3
inactive: SK-MEL-2 melanoma 103% | EKVX NSCLC 91.5% | UO-31 renal 74% | TK-10 renal 111% | ACHN renal 95% | CAKI-1 renal 73.7% | A498 renal 104% | CCRF-CEM leukemia 97.4% | MOLT-4 leukemia 80.8%

CC1(/C=C/c2ccc(-c3ccccc3)cc2)CCn2cnc3ncnc(c32)N1O (stereo unspecified)
inactive: SK-MEL-2 melanoma 38.8% | EKVX NSCLC 17.6% | TK-10 renal 34.1% | A498 renal 19% | CCRF-CEM leukemia 11.8% | MOLT-4 leukemia 14.2%
active: UO-31 renal -5.45% | ACHN renal 6.19% | CAKI-1 renal 4.49%

CCN1C(=O)N(c2ccccc2)C2NC(=S)N(/N=C/C=C/c3ccccc3OC)C21 (stereo unspecified)
inactive: SK-MEL-2 melanoma 50.8% | EKVX NSCLC 54% | UO-31 renal 34.7% | TK-10 renal 75.7% | ACHN renal 29.2% | CAKI-1 renal 19.5% | CCRF-CEM leukemia 11.4% | MOLT-4 leukemia 13.3%
active: A498 renal 3.46%

COc1ccccc1/C=C/C(=O)Nc1ccc(F)cc1
inactive: SK-MEL-2 melanoma 99.1% | EKVX NSCLC 73.2% | UO-31 renal 87.6% | TK-10 renal 128% | CAKI-1 renal 90.7% | A498 renal 102% | CCRF-CEM leukemia 97.6% | MOLT-4 leukemia 88.1%

C=C(C)[C@@H]1CC[C@]2(COC3CCCCO3)CC[C@]3(C)[C@H](CC[C@@H]4[C@@]5(C)C=C(C=O)C(=O)C(C)(C)[C@@H]5CC[C@]43C)[C@@H]12 (stereo partly specified)
active: SK-MEL-2 melanoma -40.9% | EKVX NSCLC -60% | UO-31 renal -86.8% | TK-10 renal -82.5% | ACHN renal -59.2% | CAKI-1 renal -40.8% | CCRF-CEM leukemia -34.9% | MOLT-4 leukemia 3.64%

COc1ccc(C(O)c2cc3c(N)c(C(=O)Nc4cccc5ccccc45)sc3nc2C)cc1 (stereo unspecified)
inactive: SK-MEL-2 melanoma 35.8% | EKVX NSCLC 41.8% | UO-31 renal 25.8% | TK-10 renal 63.8% | ACHN renal 22% | CAKI-1 renal 15.5% | CCRF-CEM leukemia 13.2% | MOLT-4 leukemia 10.9%
active: A498 renal -13.1%

Cc1cc(Cl)nc(N2CCN(CCNc3ccnc4cc(Cl)ccc34)CC2)n1
inactive: SK-MEL-2 melanoma 61.1% | EKVX NSCLC 44.8% | UO-31 renal 32.4% | TK-10 renal 48.2% | ACHN renal 58.2% | CAKI-1 renal 44.6% | A498 renal 42.4% | CCRF-CEM leukemia 63.1% | MOLT-4 leukemia 32.6%

COc1ccc(OC)c(Nc2nnc(-c3cc(OC)c(OC)c(OC)c3)o2)c1
inactive: SK-MEL-2 melanoma 99.7% | EKVX NSCLC 99.8% | UO-31 renal 89.6% | TK-10 renal 103% | ACHN renal 105% | CAKI-1 renal 100% | A498 renal 89.9% | CCRF-CEM leukemia 121% | MOLT-4 leukemia 84.1%

O=C(Nc1ncc(Cc2ccccc2)s1)c1sc2ccccc2c1Cl
inactive: SK-MEL-2 melanoma 20.8% | EKVX NSCLC 30.2% | UO-31 renal 39% | TK-10 renal 38.8% | ACHN renal 39.8% | CAKI-1 renal 29.5% | A498 renal 15.1% | CCRF-CEM leukemia 18.8% | MOLT-4 leukemia 31.4%

Nc1nc(N)c2c(n1)NC(c1cccc(Nc3ccnc4cc(C(F)(F)F)ccc34)c1)CC(c1ccc3c(c1)OCO3)=N2 (stereo unspecified)
inactive: SK-MEL-2 melanoma 61.6% | EKVX NSCLC 76.7% | UO-31 renal 69.2% | TK-10 renal 90.1% | ACHN renal 102% | CAKI-1 renal 59.6% | CCRF-CEM leukemia 50.9% | MOLT-4 leukemia 29%

CCN(CC)CCn1c2ccc(OC)cc2c2sc3cc(O)ccc3c(=O)c21
active: ACHN renal 4.69% | MOLT-4 leukemia 8.27%
inactive: SK-MEL-2 melanoma 61.2% | EKVX NSCLC 47.3% | UO-31 renal 23.9% | TK-10 renal 82.2% | CAKI-1 renal 58.1% | A498 renal 43.8% | CCRF-CEM leukemia 13.9%

C=CCN=c1sc(-c2ccc3ccccc3c2)cn1NC(=O)c1cc2ccc1CCc1ccc(cc1)CC2
inactive: SK-MEL-2 melanoma 85.6% | EKVX NSCLC 58.2% | UO-31 renal 42.3% | TK-10 renal 79.7% | ACHN renal 72.3% | CAKI-1 renal 60.9% | A498 renal 62.7% | CCRF-CEM leukemia 41.2% | MOLT-4 leukemia 45.3%

Cn1c(=O)[nH]c(=O)c2nc3c(nc21)-c1ccccc1C3=O
inactive: SK-MEL-2 melanoma 103% | EKVX NSCLC 95% | TK-10 renal 102% | ACHN renal 94.2% | CAKI-1 renal 89.9% | A498 renal 95.2% | CCRF-CEM leukemia 106% | MOLT-4 leukemia 105%

COc1nc(/C=C\Nc2ccc3c(c2)OCCOCCOCCOCCO3)nc(OC)n1
inactive: SK-MEL-2 melanoma 108% | EKVX NSCLC 91.8% | UO-31 renal 79.5% | TK-10 renal 81.9% | ACHN renal 99.8% | CAKI-1 renal 93.1% | A498 renal 75.7% | MOLT-4 leukemia 107%
